Reference: PubChem BioAssay (Tox21)
Inconclusive results are not listed. A call without a number means that no potency is given here. Values without a mark were called inactive. Activity calls are given as the source filed them. Calls follow the shape of the dose curve; as a rule, active = well fitted activation curve with a large enough effect; inconclusive = small, poorly fitted or top-dose-only effect; inactive = flat fitted curve, though single readings scatter.
Potency is read from the fitted curve at half-maximal effect.

Experiment: qHTS assay to identify small molecule phospholipidosis (PLD) inducers (AID 1259344)
Settings: HepG2 phospholipidosis, LipidTOX Red imaging, 24 h; series mostly up to 38.3 µM
Excerpt: National Center for Advancing Translational Sciences [NCATS]
Drug-induced Phospholipidosis (PLD) caused by cationic amphiphilic drugs is characterized by the appearance of unicentric or multicentric-lamellar bodies when viewed under electron microscope. Electron microscopy is the gold standard method for PLD detection, however, this method is time-consuming and labor intensive, making it unsuitable for evaluating a large set of compounds. A cell-based phospholipidosis assay has been developed using the LipidTox reagent in HepG2 cells and miniaturized into a 1536-well plate format. Drug induced phospholipid accumulation is stained with the LipidTox dyes in red color which then is determined using an automated high content screening system.
HepG2 cells are dispensed at 900 cells/3 uL/well into Collagen I-coated 1536-well black-wall/clear-bottom assay plates (Greiner Bio-One, Monroe, NC) using the Multidrop Combi 8 channel dispenser (Thermo Fisher, Waltham, MA, USA). The assay plates are incubated at 37 C for 4 hours to allow the cell attachment. 3 uL of 1:500 LipidTOX Red dye is added using the dispenser, and then 23 nL compounds are added via a Wako Pintool station (Wako Automation, San Diego, CA). Amiodarone, a known PLD inducer, was used as a positive control and DMSO was used as a negative control. The assay plates were then incubated at 37 C for 24 hours.
For fixations, 4 uL of 8% paraformaldehyde fixative solution containing 10 ug/mL Hoechst 33342 in Dulbecco's phosphate-buffered saline (DPBS) is added using a Kalypsys washer/dispenser (Kalypsys, San Diego, CA, USA). After incubation at room temperature for 30 min, the assay plates are washed once with DPBS using a Kalypsys washer/dispenser. The assay plates are then sealed and stored at 4 C before imaging. The fluorescence intensities (595 nm excitation, 615 nm emission for LipidTOX; 352 nm excitation, 461 nm emission for Hoechst 33342) are measured using an ImageXpress Micro Widefield High Content Screening System (Molecular Devices, Sunnyvale, CA, USA) with a 20x Plan Fluor objective. Images are acquired for one site in each well and analyzed with the MetaXpress software (Molecular Devices) using the Transfluor module. Several algorithmic outputs, such as pit count per well, pit count per cell, pit integrated intensity per well, and pit integrated intensity per cell, are used for quantitative image analysis for PLD.
For `CCOCC(O)COc1ccc(NC(=O)CC[S+](C)C)cc1` (stereo not given), the Potency was “inactive”. With `O=C(NCCO[N+](=O)[O-])c1cccnc1` the Potency was “inactive”. With `O=C1[C@H]2CCCC[C@H]2C(=O)N1CCCCN1CCN(c2nsc3ccccc23)CC1` the Potency was 14.1 µM (active). With `Cc1[nH]c(C)c(Cl)c(=O)c1Cl` the Potency was “inactive”. For `CCn1cc(C(=O)O)c(=O)c2cnc(N3CCNCC3)nc21`, the Potency was “inactive”. For `CC(=O)OC[C@H]1O[C@@H](n2ncc(=O)[nH]c2=O)[C@H](OC(C)=O)[C@@H]1OC(C)=O`, the Potency was “inactive”. For `CCC(=O)O[C@]1(C(=O)CCl)[C@@H](C)C[C@H]2[C@@H]3CCC4=CC(=O)C=C[C@]4(C)[C@@]3(F)[C@@H](O)C[C@@]21C`, the Potency was “inactive”. For `C/C(=C(\CCOP(=O)(O)O)SC(=O)c1ccccc1)N(C=O)Cc1cnc(C)nc1N`, the Potency was “inactive”. In the case of `CCCCO`, the Potency is reported as “inactive”. For `CCCCC`, the Potency was “inactive”. With `CCCCNc1ccc(C(=O)OCCOCCOCCOCCOCCOCCOCCOCCOCCOC)cc1` the Potency was “inactive”. Compound `CN1C[C@H]2c3ccccc3Oc3ccc(Cl)cc3[C@@H]2C1` has a PLD induction of 1.39% [at 7.66 µM]. In the case of `C[C@H](CCC(=O)O)[C@H]1CC[C@H]2[C@@H]3CC[C@@H]4C[C@H](O)CC[C@]4(C)[C@H]3C[C@H](O)[C@]12C`, the Potency is reported as “inactive”. With `C=CCOc1ccccc1OCC(O)CNC(C)C` (stereo not given) the Potency was “inactive”. In the case of `Cc1ncc(CO)c(C=O)c1O`, the Potency is reported as “inactive”. In the case of `C#Cc1cccc(Nc2ncnc3cc(OCCOC)c(OCCOC)cc23)c1`, the Potency is reported as 10 µM (active). In the case of `CC(=O)[O][Al][O]C(C)=O`, the Potency is reported as “inactive”. With `COc1cccc(N(C)C(=S)Oc2ccc3c(c2)CCCC3)n1` the Potency was “inactive”. In the case of `Cc1cccc(C)c1OCC(=O)N[C@@H](Cc1ccccc1)[C@@H](O)C[C@H](Cc1ccccc1)NC(=O)[C@H](C(C)C)N1CCCNC1=O`, the Potency is reported as “inactive”. For `Clc1ccc(Cn2c(CN3CCCC3)nc3ccccc32)cc1`, the Potency was “inactive”. With `CCOC(=O)c1cccnc1` the Potency was “inactive”. With `COc1ccc(C(=O)N2CCN(CC(=O)N3CCOCC3)CC2)cc1` the Potency was “inactive”. Compound `CN(Cc1ccc(C(C)(C)C)cc1)Cc1cccc2ccccc12` has a PLD induction of -0.504% [at 7.66 µM]. For `Nc1ncn([C@H]2C[C@H](O)[C@@H](CO)O2)c(=O)n1`, the Potency was “inactive”. In the case of `O=C(O)C(S)C(S)C(=O)O` (stereo not given), the Potency is reported as “inactive”. For `O=S(c1cc(Cl)cc(Cl)c1O)c1cc(Cl)cc(Cl)c1O`, the Potency was “inactive”. With `O=C(Nc1ccc(S(=O)(=O)N2CCOCC2)cc1)c1cc(Cl)ccc1NS(=O)(=O)c1ccc(Cl)s1` the Potency was “inactive”. In the case of `CCN(CC)CCNC(=O)c1cc(Br)c(N)cc1OC`, the Potency is reported as “inactive”. For `CN1CCN(C(c2ccccc2)c2ccccc2)CC1`, the Potency was “inactive”. In the case of `CC[N+]1(CC)CCC(=C(c2ccccc2)c2ccccc2)C1C` (stereo not given), the Potency is reported as “inactive”. With `CCCCCCCCCc1ccc(OCCOCCO)cc1` the Potency was “inactive”. For `COc1cc2nc(N(C)CCCNC(=O)C3CCCO3)nc(N)c2cc1OC` (stereo not given), the Potency was “inactive”. With `c1ccc(CNCCNCc2ccccc2)cc1` the Potency was “inactive”. With `CN1CCC(N(Cc2cccs2)c2ccccc2)CC1` the PLD induction was -4.03% [at 7.66 µM]. In the case of `C#C[C@]1(O)CC[C@H]2[C@@H]3CCc4cc(OC5CCCC5)ccc4[C@H]3CC[C@@]21C`, the Potency is reported as “inactive”. With `Nc1ccc(S(=O)(=O)Nc2ccccc2)cc1` the Potency was “inactive”. For `CN1CCC(=C2c3ccccc3Sc3ccccc32)CC1`, the Potency was 10 µM (active). In the case of `C[N+](C)(C)CCOC(=O)CCC(=O)OCC[N+](C)(C)C`, the Potency is reported as “inactive”. For `COc1cc2nc(N3CCN(C(=O)C4COc5ccccc5O4)CC3)nc(N)c2cc1OC` (stereo not given), the Potency was “inactive”. For `OC(C#CCN1CCCC1)(c1ccccc1)c1ccccc1`, the Potency was “inactive”.
